Bioassay records (PubChem)
CCHF vOTU inh-1 – blocks the CCHF virus ovarian tumor domain protease | CCHFV vOTU protease, Pep-AMC fluorescence | inhibition, % at 11.5 µM | hit rate 0.55% among 370,000 | AID 651958; also: 0% = vehicle wells with enzyme and 100% = no enzyme wells
Sa RN4220 lethal – S. aureus RN4220 growth inhibition. AID 1259311. hit rate 0.33% among 330,000. inhibition, % (test concentration not listed). OD600, 16 h; in the data active = inhibition above about 85%;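 also: plate controls were untreated cells for no effect and reference antibiotic for full effect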
ugtP null kill – kills S. aureus RN4220 lacking UgtP | AID 1259309 | hit rate 0.54% among 330,000 | S. aureus RN4220 ugtP deletion, OD600 growth, 16 h | growth inhibition, % (no concentration beside the values); in the data active = growth inhibition above about 68%;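 also: plate controls were untreated wells for no effect and antibiotic for full effect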
PfHsp40 yeast – rescue of PfHsp40-mediated yeast toxicity | hit rate 0.68% among 340,000 | growth rescue, % at 12.5 µM | S. cerevisiae expressing PfHsp40, growth rescue, ATP luminescence; in the data active = growth rescue above about 28%, passing the limit was not always enough;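 also: yeast W303a lacking pdr1 and pdr3 grown in galactose medium; growth measured after three days at 30 °C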
Mtb hypoxia rep – inhibitors of hypoxia-regulated fluorescent reporter in Mycobacterium tuberculosis | M. tuberculosis hypoxia-regulated fluorescent reporter, fluorescence | fluorescence inhibition, % (concentration not given with the values) | hit rate 0.1% among 300,000; in the data active = fluorescence inhibition mostly above about 23%, no sharp cut-off; inactive = mostly below about 17%
Vc quorum ag-1 – quorum light induction in luxS cqsA deficient V. cholerae; V. cholerae BH1578 lux reporter, luminescence, 6 h; hit rate 0.16% among 350,000; activation, % at 18.7 µM; AID 588436; in the data active = activation mostly above about 9.7%, no sharp cut-off
Vc quorum ag-2 – inducers of V. cholerae quorum light production without autoinducers | AID 602243 | shares compounds with Vc quorum ag-1 | activation, % at 50 µM | 620 tested, under 10 active | V. cholerae BH1578 lux reporter, luminescence, 6 h; call rule not given here
HeLa 24h tox – kills HeLa cells within 24 hours | shares compounds with Vc quorum ag-1 | HeLa viability, CellTiter-Glo ATP luminescence | activity change, negative = cytotoxicity, % at 35 µM | 25 tested, under 10 active | AID 624140;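 active = signal drop with fitted half-maximal concentration at or below twice the highest valid dose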
CCHF vOTU inh-2 – CCHFV vOTU protease inhibition, confirmation; inhibition, % at 11.5 µM; Recombinant CCHFV vOTU, Pep-AMC fluorescence; AID 686976; shares compounds with CCHF vOTU inh-1; hit rate 17% among 1,900
* hit, by the source's call; i = inactive; nt = no result shown; + = active, no number. This is a sample that favours compounds with a hit; in the whole collection about 1.7% have one here. Rule as the data show it, unless noted: active = inhibition above about 30%; inactive = the rest.

SMILES	CCHF vOTU inh-1	Sa RN4220 lethal	ugtP null kill	PfHsp40 yeast	Mtb hypoxia rep	Vc quorum ag-1	Vc quorum ag-2	others
CCc1ccc(S(=O)(=O)Nc2cc(SCC(=O)O)c(O)c3ccccc23)cc1	114*	8	-1	1	7	i	nt	CCHF vOTU inh-2=101*
CC(C)n1nnnc1SCC(=O)Nc1ccc2c(c1)OCCO2	8	2	3	nt	3	nt	nt
CCOC(=O)C1CCCc2c1[nH]c1c(C(=O)O)cccc21 (stereo not given)	-7	8	-5	-1	8	12	1
CCc1ccc(OCCNC(=O)c2ccco2)cc1	11	3	4	2	13	nt	i
Cc1cccc(-c2noc(-c3ccccc3C(=O)NCC3CCCO3)n2)c1 (stereo not given)	6	2	5	2	nt	14	-1
O=C(COC(=O)c1ccc(Cl)nc1)Nc1ccc2ccccc2c1	-9	2	1	0	4	14	0
S=C(c1ccc(N2CCOCC2)cc1)N1CCCCC1	10	-2	2	0	nt	20*	0
CSc1nc(C)cc(OCC(=O)N2CCOCC2)n1	3	1	7	-1	nt	32*	0
CCOC(=O)Cc1nnc(Nc2cc(C)ccc2C)c2ccccc12	31*	0	4	0	-3	i	nt	CCHF vOTU inh-2=3
COC(=O)C1=C(C)N(Cc2ccc(C(F)(F)F)cc2)C(=NCc2ccc(OC)cc2)NC1c1ccccc1C(F)(F)F (stereo not given)	35*	nt	nt	nt	nt	nt	nt	CCHF vOTU inh-2=-6
CC1(C)SC2C(C(=O)OCc3ccccc3)NC(=O)N2C1C(=O)OCc1ccccc1 (stereo not given)	nt	8	-19	nt	13	nt	nt
c1ccc(Cn2ncc3ccccc32)cc1	-5	2	15	-1	11	-1	nt
CC(=O)Nc1ccc(Sc2ccc([N+](=O)[O-])o2)cc1	-11	41	69	54*	nt	i	nt
CC1CN(C(C)CO)C(=O)c2cc(NC(=O)C3CC3)ccc2OC1CN(C)C (stereo not given)	nt	-1	2	nt	1	nt	nt
COC(=O)C1=C(c2ccc3ccccc3c2)C[C@@H]2CC[C@H]1N2C	-10	nt	nt	1	nt	i	nt
Clc1cccc(-c2ccc(/C=N/n3cnnc3)o2)c1Cl	-1	nt	nt	1	nt	nt	nt
CCc1ccc(NC(=O)CSc2ccc(-c3ccccn3)nn2)cc1	21	4	18	305*	6	0	nt
CCCCCCOc1ccc(/C(N)=N/O)cc1	7	-11	13	0	22	1	nt
COc1cc(Cl)c(C)cc1NC(=O)CSc1ccc(C)cc1	nt	5	10	-1	-2	i	nt
Cc1ccc(NN=C2CCS(=O)(=O)c3sccc32)cc1	nt	1	9	nt	4	nt	nt
Oc1c(Br)cc(Br)cc1CNc1cccc2cccnc12	116*	21	-2	1	10	-1	nt	CCHF vOTU inh-2=12
COc1ccccc1/C=C1\SC(=S)N(NS(=O)(=O)c2ccc(C)cc2)C1=O	36*	96*	81	32*	-19	i	nt	CCHF vOTU inh-2=1
Nc1nc2ccccc2n1N=Cc1ccc2c(c1)OCO2	nt	5	-2	nt	11	nt	nt
CCCCCC(=O)N1C[C@@H](n2cc(-c3ccc(F)cc3)nn2)[C@H](O)C[C@@H]1c1ccc(Cl)cc1	34*	nt	nt	nt	nt	0	nt	CCHF vOTU inh-2=5
CC(CC(=O)Nc1ccc2c(c1)OCCO2)=NNC(=O)c1ccccc1F	nt	4	3	nt	3	nt	nt
SMILES	CCHF vOTU inh-1	Sa RN4220 lethal	ugtP null kill	PfHsp40 yeast	Mtb hypoxia rep	Vc quorum ag-1	Vc quorum ag-2	others
COc1cc(/C=N/NC(=O)C(Cc2c[nH]c3ccccc23)NC(=O)OCC(C)C)cc([N+](=O)[O-])c1O (stereo not given)	25	nt	nt	1	nt	0	nt
O=C(CC1SC(=O)NC1=O)Nc1ccc(Cl)cc1 (stereo not given)	1	7	-1	3	3	4	nt
COc1ccc(C=NNC(=O)Cn2cnc3ccccc3c2=O)cc1	nt	3	2	nt	7	nt	nt
Cc1ccc(C=Nn2c(C3CCCCC3)n[nH]c2=S)s1	nt	5	-6	nt	7	nt	nt
Cc1nnc(NN=Cc2ccc(-c3ccccc3[N+](=O)[O-])o2)n1N	nt	12	3	nt	3	nt	nt
CCCCN1CC(Cc2ccccc2)C(CC(=O)NCc2ccc(OC)cc2)C1=O (stereo not given)	nt	2	-17	nt	-4	nt	nt
CCSc1nnc(NC(=O)c2ccc3ccccc3n2)s1	-2	19	5	0	2	25	0
CC(C)(C)OC(=O)NCCCC[C@H](NC(=O)c1[nH]cnc1C(=O)N[C@@H](Cc1ccccc1)C(=O)OCc1ccccc1)C(=O)OC(C)(C)C	31*	nt	nt	1	nt	0	nt	CCHF vOTU inh-2=13
CCCCn1nnnc1NCc1ccc(C)cc1	-4	3	5	0	24	0	nt
Cc1cccc(-c2onc3ccc(C(=O)/C=C/N(C)C)cc23)c1	33*	9	-14	-2	3	i	nt	CCHF vOTU inh-2=-16
Nc1ccc(N(CCO)CCO)cc1	57*	5	10	0	3	0	nt	CCHF vOTU inh-2=27
CCOc1cccc(CNc2ccc(O)cc2)c1OCc1ccc(Cl)cc1Cl	49*	-22	83	0	nt	i	nt	CCHF vOTU inh-2=7
COc1ccc(-c2cc3c(=O)n(CC(=O)NCc4cccnc4)ncn3n2)cc1	-5	-4	-6	0	8	0	nt
CCc1nnc(N/N=C/c2ccc(-c3ccc([N+](=O)[O-])cc3)o2)n1N	65*	nt	nt	-1	nt	0	nt	CCHF vOTU inh-2=4
CCc1ccc(OCC(=O)Nc2ccc(S(=O)(=O)Nc3cc(C)on3)cc2)c(Br)c1	44*	18	-12	2	3	i	nt	CCHF vOTU inh-2=2
CCOC(=O)NC(=O)CSc1nc2ccccc2[nH]1	5	-2	6	-1	9	0	nt
CCOc1ccc(C(=O)OCC(=O)N2CCCC2)cc1	12	0	7	1	-6	25*	8
COc1ccccc1NC(=O)COC(=O)c1oc2ccccc2c1C	1	3	-16	2	7	26*	27	HeLa 24h tox=-5
O=C(Nc1c(F)c(F)c(F)c(F)c1F)C1CCCCC1	11	7	3	-1	2	25	2
O=C(CCCn1c(=O)oc2ccccc21)N1CCc2ccccc2C1	35*	5	13	-1	nt	i	nt	CCHF vOTU inh-2=-9
O=C(c1ccccc1)c1coc2c1C(=O)c1ccccc1C2=O	34*	-3	7	2	-3	0	nt	CCHF vOTU inh-2=59*
O=C(O)c1[nH]c2ccccc2c1C(c1ccccc1)c1c(C(=O)O)[nH]c2ccccc12	18	27	7	23	0	-2	nt
